High-throughput results: PubChem, National Center for Advancing Translational Sciences (NCATS)
Hits are enriched below; roughly 21% of the tested compounds scored in any of these assays.
Cycloheximide cs = Cycloheximide Counterscreen for Small Molecule Inhibitors of Shiga Toxin; cell reporter, cycloheximide protein synthesis inhibition counterscreen; max response, %; hit rate 12% among 300,000; in the data active = max response mostly above about 13%, no sharp cut-off; inactive = mostly below about 14%; also: read at 38.3 µM for the half of the compounds with a filed dose; 0% is about no effect
AMA1-RON2 inh = qHTS for Inhibitors of AMA1-RON; Towards Development of Antimalarial Drug Lead: Primary Screen; Plasmodium falciparum AMA1 (3D7) - RON2 peptide interaction; AlphaScreen AMA1-biotinylated RON2 peptide binding; Potency, µM (titrated, usually from 58.2 µM), inactives show top-dose activity change, negative = inhibition, actives largely listed as inhibitors; hit rate 0.2% among 360,000; AID 720542, 2013;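 also: potency is read from the fitted curve at half-maximal effect; 0% = vehicle wells and -100% = peptide control; nearly all actives have a fitted effect of over 45% in size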
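AMA1 (3D7) with his tag at 25 nM final met compounds first, then biotinylated RON2 peptide at 25 nM; detection used donor plus acceptor beads, 10 µg/mL apiece, read by AlphaScreen after 30 min at room temperature.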
HCV inhibitor = qHTS Assay for Inhibitors of Hepatitis C Virus (HCV). Potency, µM (highest dose often 41.8 µM), without a hit: top-dose activity change, negative = inhibition, most hits filed as inhibitors. hit rate 3.4% among 340,000. Huh7.5.1 HCVcc-Cre infection, luciferase reporter, 44 h; also: potency is read from the fitted curve at half-maximal effect; % is scaled to controls: 0 for no effect and ±100 for the full control effect
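Luciferase read-out (15 sec integration) after a 15 min room-temperature substrate step quantifies HCVcc-Cre infection. Cells, 1,000 per well, had compound added 4 h post-plating, then virus at ~0.5 moi, and were cultured 44 h.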
Pf growth 48h = Primary qHTS for delayed death inhibitors of the malarial parasite plastid, 48 hour incubation; Potency, µM (top dose mostly 28.7 µM), for inactives: at the highest dose activity change, negative = inhibition, usual class: inhibitors; P. falciparum luciferase growth in erythrocytes, 48 h; hit rate 5.9% among 310,000; also: potency is read from the fitted curve at half-maximal effect; % is scaled to controls: 0 for no effect and ±100 for the full control effect
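A one-generation exposure of luciferase-tagged malaria parasites in RPMI 1640/Albumax erythrocyte culture, 37 C and 5% CO2. Inhibition is inferred from decreased luminescence after adding detection reagent.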
Pf growth 96h = Primary qHTS for delayed death inhibitors of the malarial parasite plastid, 96 hour incubation | Potency, µM (series often up to 28.7 µM), without a hit: at the top dose activity change, negative = inhibition, most hits filed as inhibitors | AID 504834, 2011 | P. falciparum luciferase reporter growth, 96 h | hit rate 6.9% among 320,000; also: potency is read from the fitted curve at half-maximal effect; % is scaled to controls: 0 for no effect and ±100 for the full control effect
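P. falciparum expressing integrated firefly luciferase, in erythrocytes at 2% hematocrit, 0.05% parasitemia, incubated with compounds 96 h at 37 C, 5% CO2. Growth inhibition read as loss of luminescence; two-generation exposure targets delayed-death apicoplast inhibitors.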
Shiga inhibitor = A qHTS for Small Molecule Inhibitors of Shiga Toxin | Vero cells, Shiga toxin protein synthesis inhibition reporter | hit rate 9.2% among 290,000 | inhibition, % at 38.7 µM | AID 2315, 2010; in the data active = inhibition mostly above about 28%, no sharp cut-off; inactive = mostly below about 43%; also: 0% is about no effect
* marks the source's active call; other numbers are inactive results; ? = inconclusive; . = no result given; [ ] = dose if it differs, or a comment. Unless noted, calls follow the shape of the dose curve; as a rule, active = well fitted curve in the direction sought with a large enough effect; inconclusive = small, poorly fitted or top-dose-only effect, or another doubt; inactive = no such curve, though single readings can be large; an effect the other way counts as inactive or inconclusive.

SMILES | Cycloheximide cs | AMA1-RON2 inh | HCV inhibitor | Pf growth 48h | Pf growth 96h | Shiga inhibitor
Cc1cc2c(Nc3ccccc3O)ncnc2s1 | . | -3.6% | . | . | . | .
CNC(=O)NC(=O)CSc1nnc(-c2ccco2)n1Cc1ccccc1 | -5.2 | -1.2% | 3.3% | 13.0% | -0.6% | -14.7
CC(C)(C)c1oc(C(=O)O)cc1CN1CCOCC1 | -0.7 | -5.0% | -0.5% | -2.4% | 67.1% | -3.6
COc1ccc([C@H]2N[C@]3(CCCN(Cc4ccc(C)cc4)C3=O)[C@H]3C(=O)N(Cc4ccccc4)C(=O)[C@@H]23)cc1 | . | 0.0% | . | . | . | .
COc1ccc(N(C)S(=O)(=O)c2ccc(Cl)c(C(=O)NCC(C)(C)N3CCOCC3)c2)cc1 | . | -15.7% | ? | ? | ? | .
CN(C)CCCCCCN(C)C | . | . | . | 2.8% | -7.9% | .
COCC(=O)N1CCCC(C(=O)c2ccc(Oc3ccccc3)cc2)C1 (stereo unspecified) | 5.1 | 1.7% | -3.5% | -24.5% | -4.6% | 27.0
CCC1=C(OC(=O)N(CC)CC)N2C(=O)OC(=NCC(=O)OC)[C@]2(Cc2ccccc2)[C@H]2C1=CC[C@H]1C(=O)N(c3ccccc3)C(=O)[C@H]12 | -4.1 | 3.7% | 21.4%[8.37 µM] | 6.57µM* | 9.28µM* | -3.9
O=C1/C(=C/c2ccccc2Cl)SC(=S)N1CCCC(=O)N(CCO)c1ccccc1 | -3.6 | ? | 12.6µM* | ? | -27.0% | -12.6
CCOC(=O)CNC(=O)Cn1cnc2c(nnn2-c2ccc(OC)cc2)c1=O | 0.8 | 5.2% | -4.3% | -19.1% | 40.0% | 4.8
CCc1cccc(C)c1NC(=O)COC(=O)c1c2c(nc3ccccc13)/C(=C\c1cccs1)CCC2 | -2.9 | -9.2% | 1.12µM* | 13.1µM* | 10.4µM* | -6.0
O=C(Nc1nc2ccccc2s1)C1CCCO1 (stereo unspecified) | 46.8* | -6.1% | -6.3% | . | 314.2% | 88.5*
CCOC(=O)N1CCN(C(=O)c2nc3ccccc3s2)CC1 | 33.8* | -15.9% | 10.6% | 63.8% | ? | 72.5*
CCC(Cc1ccccc1)NS(=O)(=O)c1c(C)nc2sccn2c1=O (stereo unspecified) | -2.0 | 0.3% | 5.0% | -6.1% | 4.5% | 3.7
CSc1ccc(/C=N/NC(=O)CNc2cccc3ccccc23)cc1 | -0.1 | 8.8% | 1.9% | 3.0% | 10.4% | 9.3
CC(=O)Oc1ccc(C23c4ccccc4C2(OC(C)=O)c2cc(OC(C)=O)ccc23)cc1 (stereo unspecified) | . | 25.3% | 11.2µM* | . | . | .
Cc1ccc(S(=O)(=O)NC2c3cccc4cccc(c34)C2Sc2nc(C)cc(C)n2)cc1 (stereo unspecified) | -1.9 | -5.4% | ? | 10.4µM* | 8.28µM* | -6.2
O=C(Nc1nc(=O)c2ccccc2s1)c1ccc(F)cc1 | 14.6* | 2.9% | -2.7% | 231.5% | ? | 49.8*
COc1ccc(Cl)cc1Nc1nc(N2CCCC2)nc(N2CCCC2)n1 | -6.2 | . | -0.6% | 9.8% | 16.2% | -13.0
CN(C)CCCNS(=O)(=O)c1ccc(N2CCC(c3ccc(Cl)cc3)=N2)cc1 | 2.3 | . | 3.98µM* | 9.28µM* | . | 14.5
COc1ccc(S(=O)(=O)NC(=O)C2(C)CCN2C(=O)Cc2ccc(C(C)(C)C)cc2)cc1 (stereo unspecified) | . | -8.8% | . | . | . | .
N#Cc1c(NCc2ccccc2)ccnc1NCc1cccnc1 | -2.8 | 18.6% | 7.08µM* | ? | -20.1% | -6.1
CCc1cc(=O)oc2c3c(cc(OCC(=O)NC4CC4)c12)OC(C)(C)CC3 | 0.8 | 7.6% | 0.794µM* | ? | 4.15µM* | -4.9
Cc1ccccc1NC(=O)c1sc2nc3c(c(-c4ccco4)c2c1N)CCC3 | 9.5 | 0.0% | 3.98µM* | ? | ? | 38.9
COc1ccc(/C=C/C(=O)Nc2ccccc2Cl)cc1S(=O)(=O)N1CCOCC1 | 15.3 | 0.0% | ? | 10.4µM* | 10.4µM* | -1.5
SMILES | Cycloheximide cs | AMA1-RON2 inh | HCV inhibitor | Pf growth 48h | Pf growth 96h | Shiga inhibitor
O=C(CCCSc1nnc(SCCCC(=O)c2ccc(F)cc2)s1)c1ccc(F)cc1 | 5.2 | 52.6% | 10µM* | ? | ? | -18.8
CCOc1ccccc1OCC(=O)Nc1ccc(OC)c(S(=O)(=O)N2CCCCC2)c1 | . | 7.8% | ? | ? | 11.7µM* | .
C[C@H](NC(=O)C[C@@H]1C=C[C@@H](NC(=O)CN2CCOCC2)[C@@H](CO)O1)c1ccccc1 | . | 1.3% | . | . | . | .
CN(C)CCCNS(=O)(=O)c1ccc(-n2nnc3ccccc32)c([N+](=O)[O-])c1 | -2.1 | -2.8% | 17.8µM* | 0.0% | ? | 17.5
Clc1ccc(-c2noc3c2-c2nc(Cc4cccc5ccccc45)sc2CC3)cc1 | . | 4.2% | ? | ? | ? | .
Clc1ccc(Cl)c(-c2nc(-c3ccncc3)no2)c1 | -2.4 | 5.9% | -7.3% | 14.2% | ? | .
COCCn1c(SCc2cnc(-c3ccccc3)s2)nnc1-c1ccncc1 | 5.4 | -6.2% | -26.0% | ? | 9.28µM* | -4.3
C[C@H](CO)N1C[C@H](C)[C@@H](CN(C)C(=O)CN2CCOCC2)Oc2ncc(-c3cncnc3)cc2C1=O | . | 15.0% | . | . | . | .
CCC(=O)NC(=S)Nc1cccc(NC(=O)c2ccccc2C)c1 | -3.1 | 5.2% | -13.5% | -6.6% | 18.1% | 19.6
CN(C(=O)COC(=O)c1cccnc1Nc1cccc(C(F)(F)F)c1)C1CCS(=O)(=O)C1 (stereo unspecified) | -2.6 | -4.8% | -1.2% | 10.1% | -11.1% | -5.9
CC(C)=Cc1oc2ccc([N+](=O)[O-])cc2c1N1CCOCC1 | 20.8* | -19.8% | 0.1% | ? | ? | 64.9*
COc1ccc(OC)c(Nc2nc(-c3ccncc3)nc3ccccc23)c1 | -2.7 | 12.8% | 4.47µM* | 1.85µM* | 1.85µM* | -8.7
O=C(c1cccc(C(F)(F)F)c1)N1CCOc2ccccc21 | 4.0 | 15.5% | 0.1% | 13.1µM* | 0.8% | 25.0
Cn1c(-c2ccccc2)c(/C=N/NC(=O)c2cccnc2)c2ccccc21 | 20.7* | 5.1% | ? | -22.4% | ? | 68.5*
COc1ccc(S(=O)(=O)NCC(=O)NCCc2ccc(OC)c(OC)c2)cc1 | . | 7.9% | -5.0% | . | . | .
CC1(C(=O)NS(=O)(=O)c2ccc(Cl)cc2)CCN1C(=O)Cc1ccsc1 (stereo unspecified) | . | -7.8% | . | . | . | .
O=C(O)c1ccc(N/C(=N\S(=O)(=O)c2ccc(Cl)cc2)c2ccccc2)cc1 | -2.1 | 6.8% | ? | 35.9% | ? | 10.6
COc1ccc(Cn2ncc3c4sc(C)cc4n(C)c3c2=O)cc1F | 4.0 | . | . | . | . | 14.3
O=C(Cc1ccc(Br)cc1)Nc1ncc([N+](=O)[O-])s1 | 67.6* | 32.0% | -17.1% | -105.7% | -1.3% | 95.5*
O=c1oc2ccc3ccccc3c2cc1-c1nnc(-c2ccccc2)o1 | 42.0* | 11.9% | 1.2% | 22.1% | 6.1% | 19.1
